Experimental data reported in PubChem BioAssay (EPA / NIEHS).
Several values for one entry are separate records, joined by “and”; a condition that tells them apart may be missing. Identical values can stand only once. Inconclusive results are not listed. A structure can be active in one record and inactive in another. Activity calls are given as the source filed them. The calls were made as follows, unless noted: active = hit-call score of the fitted dose curve at least 0.9, where 1 is the maximum; inconclusive = response in the unintended direction; inactive = score below 0.9.

How the values were obtained:
[1] = read-out: X-box binding protein 1 (XBP1), XBP1 (gene 7494); test: LTEA_HepaRG_XBP1: Life Technologies and Expression Analysis (LTEA) Assay for X-box binding protein 1 (XBP1) using HepaRG (AID 2283540; active = hit-call score of the fitted dose curve at least 0.9, where 1 is the maximum; inactive = score below 0.9); conditions: mRNA level, 48 h; actives raise or lower the signal
Outline: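 Differentiated human HepaRG cells in serum-free induction medium were exposed in duplicate for 48 h to eight half-log concentrations up to 100 uM in 0.5% DMSO. XBP1 mRNA was quantified by qRT-PCR, normalised to ACTB, GAPDH and POLR2A, with bidirectional fitting against DMSO.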

[2] = LTEA_HepaRG_LDH_cytotoxicity: Cytotoxicity Assessment in the Life Technologies and Expression Analysis (LTEA) Assay (AID 2283563);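 as to AC50: LDH activity released into spent culture medium as a marker of cell death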
Outline: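 Differentiated human HepaRG cells, plated 48 h beforehand, were switched to serum-free induction medium and exposed for 48 h to eight half-log concentrations (top 100 uM) in 0.5% DMSO. LDH was measured in spent medium; activity was fitted relative to DMSO vehicle.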

[3] = ATG_XTT_Cytotoxicity: Cytotoxicity Assessment in the Attagene TRANS-FACTORIAL HepG2 Assay (AID 2283584);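 as to AC50: cells exposed to compound for 24 h before reading; active means loss of viability signal versus DMSO baseline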
Outline: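 HepG2 human liver cells, transiently transfected with multiple GAL4-UAS reporter units, were dosed and read at 24 h by XTT as cell number. Loss of signal was fitted relative to DMSO negative control baseline.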

[4] = TOX21_p53_BLA_p2_viability: Viability Assessment in the Tox21 HCT-116 p53 Agonism Beta-lactamase Assay, Phase 2 (AID 2283591);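 also: compound exposure lasted 16 h at 37 °C; actives lower the ATP signal meaning cytotoxicity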
Outline: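 HCT-116 p53-bla cells (4000/well) rested 5 h at 37C, then received compounds in DMSO (217-fold dilution) for 16 h at 37C, 5% CO2. After the CCF4 read, CellTiter-Glo was added; ATP luminescence was read after 30 min at room temperature.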

[5] = target: Cellular tumor antigen p53 (Homo sapiens) (UniProt P04637); test: TOX21_p53_BLA_p2_ratio: Tox21 HCT-116 p53 Agonism Beta-lactamase Assay, Ratio, Phase 2 (AID 2283592)
Sequence of Cellular tumor antigen p53 (Homo sapiens) (P04637 whole entry, looked up): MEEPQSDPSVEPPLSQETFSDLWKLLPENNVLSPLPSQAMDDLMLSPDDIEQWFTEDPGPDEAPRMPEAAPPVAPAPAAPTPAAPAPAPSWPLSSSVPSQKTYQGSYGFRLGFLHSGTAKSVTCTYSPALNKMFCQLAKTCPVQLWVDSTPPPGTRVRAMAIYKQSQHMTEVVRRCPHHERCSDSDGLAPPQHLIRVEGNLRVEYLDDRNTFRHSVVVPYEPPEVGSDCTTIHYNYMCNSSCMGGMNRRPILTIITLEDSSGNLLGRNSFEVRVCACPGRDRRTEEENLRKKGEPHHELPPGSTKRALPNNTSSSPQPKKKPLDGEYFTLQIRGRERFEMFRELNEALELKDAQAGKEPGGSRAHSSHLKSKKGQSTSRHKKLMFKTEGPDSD
Outline: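 HCT116 cells carrying a p53-responsive beta-lactamase reporter were plated, incubated 5 h at 37C, then dosed with compounds in DMSO (217-fold dilution) for 16 h. CCF4-AM substrate was added for 2 h at room temperature; the 460/530 nm emission ratio gave gain-of-signal activity relative to DMSO.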

[6] = TOX21_p53_BLA_p3_viability: Viability Assessment in the Tox21 HCT-116 p53 Agonism Beta-lactamase Assay, Phase 3 (AID 2283593);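 also: cells exposed to compound for 16 h before reading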
Outline: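 HCT-116 cells (4000/well) rested 5 h at 37C, then got DMSO compounds by pin tool (217-fold dilution) for 16 h at 37C, 5% CO2. After the bla read, CellTiter-Glo was added and luminescence read at 30 min, room temperature.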

[7] = target: Cellular tumor antigen p53 (Homo sapiens) (UniProt P04637); test: TOX21_p53_BLA_p3_ratio: Tox21 HCT-116 p53 Agonism Beta-lactamase Assay, Ratio, Phase 3 (AID 2283596)
Outline: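 HCT116 p53-bla cells (4000/well) given compound in DMSO (217-fold dilution) after 5 h, incubated 16 h at 37C. CCF4-AM substrate 2 h at room temperature; 460/530 nm emission ratio, gain fitted against DMSO.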

[8] = TOX21_p53_BLA_p4_viability: Viability Assessment in the Tox21 HCT-116 p53 Agonism Beta-lactamase Assay, Phase 4 (AID 2283597);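 also: hits lower the luminescence signal meaning cytotoxicity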
Outline: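 HCT116 p53-bla cells (4000/well) rested 5 h at 37C, then received compounds in DMSO (217-fold dilution) for 16 h at 37C, 5% CO2. CellTiter-Glo was added after the CCF4-AM read, and luminescence was read after 30 min at room temperature.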

[9] = target: Cellular tumor antigen p53 (Homo sapiens) (UniProt P04637); test: TOX21_p53_BLA_p5_ratio: Tox21 HCT-116 p53 Agonism Beta-lactamase Assay, Ratio, Phase 5 (AID 2283599)
Outline: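 HCT-116 cells carrying a p53-inducible beta-lactamase reporter were seeded at 4000 cells/well and dosed after 5 h with compound in DMSO (217-fold dilution). After 16 h at 37C, CCF4-AM substrate was added for 2 h, and the 460/530 nm emission ratio was scored as gain-of-signal versus DMSO.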

[10] = TOX21_p53_BLA_p5_viability: Viability Assessment in the Tox21 HCT-116 p53 Agonism Beta-lactamase Assay, Phase 5 (AID 2283600)
Outline: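 Cells were plated at 4000/well, rested 5 h at 37C, then given compounds in DMSO (217-fold dilution) for 16 h at 37C, 5% CO2. Following the CCF4-AM beta-lactamase read, CellTiter-Glo was added and luminescence was read after 30 min at room temperature.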

Measured: AC50

CC(C)(C)C(O)/C(=C\c1ccc(Cl)cc1Cl)n1cncn1 (stereo not given)
active: [2] 72.9 µM | [3] 56.3 µM | [8] 51.8 µM
inactive: all other assays above

COP(=O)(OC)OC=C(Cl)Cl
inactive: [1] | [2]

CC(C)(C)C(O)C(Oc1ccc(Cl)cc1)n1cncn1 (stereo not given)
inactive: all assays above

CCN(CC)C(=O)SCc1ccc(Cl)cc1
not listed: [3] | [5] | [10]
inactive: all other assays above

OCCOc1ccccc1
not listed: [3]
inactive: all other assays above

CC[C@H](C)[C@H]1O[C@]2(C=C[C@@H]1C)C[C@@H]1C[C@@H](C/C=C(\C)[C@@H](O[C@H]3C[C@H](OC)[C@@H](O[C@H]4C[C@H](OC)[C@@H](O)[C@H](C)O4)[C@H](C)O3)[C@@H](C)/C=C/C=C3\CO[C@@H]4[C@H](O)C(C)=C[C@@H](C(=O)O1)[C@]34O)O2 (tested in a mixture with another compound)
inactive: [1] | [5] | [6] | [9]
active: [2] 22.1 µM | [4] 9.13 µM and 43.5 µM | [5] 17.6 µM | [6] 15.9 µM | [7] 28.7 µM | [8] 6.67 µM and 35.5 µM | [9] 31.4 µM | [10] 7.91 µM and 42.1 µM

CCc1ccc(C(=O)NN(C(=O)c2cc(C)cc(C)c2)C(C)(C)C)cc1
active: [2] 81.9 µM
not listed: [3] | [6] | [10]
inactive: all other assays above

CC1(C)C(C=C(Cl)Cl)C1C(=O)OC(C#N)c1ccc(F)c(Oc2ccccc2)c1 (stereo not given)
not listed: [7]
inactive: all other assays above

C[C@H]1[C@H](c2ccc(Cl)cc2)SC(=O)N1C(=O)NC1CCCCC1
not listed: [3] | [8]
inactive: all other assays above

O=[N+]([O-])c1c(Cl)c(Cl)c(Cl)c(Cl)c1Cl
not listed: [3]
inactive: all other assays above

CCC(C)(C)C(=O)OC1=C(c2ccc(Cl)cc2Cl)C(=O)OC12CCCCC2
active: [6] 74.9 µM | [7] 2.5 µM | [9] 28.4 µM
not listed: [3] | [10]
inactive: all other assays above

COC(=O)c1ccccc1CS(=O)(=O)NC(=O)Nc1nc(OC)cc(OC)n1
inactive: [4] | [5] | [6] | [10]

COC(=O)c1ccccc1S(=O)(=O)NC(=O)Nc1nc(C)nc(OC)n1
inactive: [3] | [4] | [5] | [6]

COC(=O)c1ccccc1S(=O)(=O)NC(=O)N(C)c1nc(C)nc(OC)n1
inactive: [4] | [8] | [10]

COc1nn(CSP(=S)(OC)OC)c(=O)s1
not listed: [3]
inactive: all other assays above

CCC(C)(NC(=O)c1cc(Cl)c(C)c(Cl)c1)C(=O)CCl (stereo not given)
active: [2] 77.6 µM | [4] 71.9 µM | [5] 30.2 µM | [6] 76.4 µM | [7] 29.6 µM | [8] 60.3 µM | [9] 72.2 µM | [10] 74.7 µM
inactive: [1]

CNC(=O)Oc1ccccc1OC(C)C
not listed: [3] | [6] | [8]
inactive: all other assays above

O=C(O)COc1ccc(Cl)cc1Cl
not listed: [7]
inactive: all other assays above

CC1(c2ccc(Oc3ccccc3)cc2)OC(=O)N(Nc2ccccc2)C1=O (stereo not given)
active: [2] 50.2 µM | [5] 16.9 µM | [8] 19.5 µM | [9] 46.4 µM
not listed: [3]
inactive: all other assays above
